In PubChem BioAssay (EPA / NIEHS) one finds outcome and AC50 data, which are given here for 1 compound.

Read-out in assay [1]: Thrombomodulin, THBD (gene 7056)
Description: BSK_CASM3C_Thrombomodulin: BioMAP Diversity Plus: CASM3C Assay for Thrombomodulin Biomarker Activity (AID 2283051).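 Also: thrombomodulin protein level measured by ELISA 24 h after dosing.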 Particulars: primary human coronary artery smooth muscle cells; actives raise or lower the signal.

Read-out in assay [2]: Tissue Factor, F3 (gene 2152)
The assay can be described thus: BSK_CASM3C_TissueFactor: BioMAP Diversity Plus: CASM3C Assay for Tissue Factor Biomarker Activity (AID 2283052).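 Also: cell surface tissue factor protein level read by ELISA.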 The settings on record: primary human coronary artery smooth muscle cells; actives raise or lower the signal.

Read-out in assay [3]: Interferon-gamma inducible Protein 10 (IP10), CXCL10 (gene 3627)
The assay can be described thus: BSK_hDFCGF_IP10: BioMAP Diversity Plus: hDFCGF Assay for Interferon-gamma inducible Protein 10 (IP10) Biomarker Activity (AID 2283053). The settings on record: primary human foreskin fibroblasts; actives raise or lower the signal. The essentials:
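IP-10 levels, quantified by ELISA, are taken from human foreskin fibroblast cultures 24 h after chemical treatment, with DMSO serving as negative control and baseline for bidirectional analysis.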

Read-out in assay [4]: Urokinase-type plasminogen activator receptor (uPAR), PLAUR (gene 5329)
Description: BSK_CASM3C_uPAR: BioMAP Diversity Plus: CASM3C Assay for Urokinase-type plasminogen activator receptor (uPAR) Biomarker Activity (AID 2283054).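 Also: cell-surface uPAR protein level quantified by ELISA.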 Particulars: primary human coronary artery smooth muscle cells; actives raise or lower the signal.

Read-out in assay [5]: Vascular cell adhesion molecule 1 (VCAM1), VCAM1 (gene 7412)
The assay can be described thus: BSK_CASM3C_VCAM1: BioMAP Diversity Plus: CASM3C Assay for Vascular cell adhesion molecule 1 (VCAM1) Biomarker Activity (AID 2283055).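 Also: VCAM-1 protein level quantified by ELISA on the cells.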 Particulars: primary human coronary artery smooth muscle cells; actives raise or lower the signal.

Read-out in assay [6]: Collagen III, COL3A1 (gene 1281)
The assay can be described thus: BSK_hDFCGF_CollagenIII: BioMAP Diversity Plus: hDFCGF Assay for Collagen III Biomarker Activity (AID 2283056). Particulars: primary human foreskin fibroblasts; actives raise or lower the signal. In a few lines:
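Human foreskin fibroblast primary cultures sampled 24 h after dosing; Collagen III quantified by ELISA. Signal fitted bidirectionally against DMSO baseline.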

Read-out in assay [7]: Epidermal growth factor receptor (EGFR), EGFR (gene 1956)
The assay can be described thus: BSK_hDFCGF_EGFR: BioMAP Diversity Plus: hDFCGF Assay for Epidermal growth factor receptor (EGFR) Biomarker Activity (AID 2283057). The settings on record: primary human foreskin fibroblasts; actives raise or lower the signal. In a few lines:
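Measured by ELISA: EGFR levels on primary human foreskin fibroblasts 24 h after chemical treatment, analysed relative to DMSO with bidirectional fitting.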

Read-out in assay [8]: Interleukin-8 (IL8), CXCL8 (gene 3576)
Description: BSK_hDFCGF_IL8: BioMAP Diversity Plus: hDFCGF Assay for Interleukin-8 (IL8) Biomarker Activity (AID 2283058). Particulars: primary human foreskin fibroblasts; actives raise or lower the signal. In a few lines:
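Primary human foreskin fibroblasts (hDFCGF system) dosed with chemical; IL-8 measured by ELISA 24 hours later. Bidirectional curve fitting relative to DMSO baseline; cytotoxicity tracked in parallel cultures by SRB total protein staining.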

The nature of assay [9]: BSK_hDFCGF_Proliferation: Cell Proliferation Assessment in the BioMAP Diversity Plus: hDFCGF Assay (AID 2283059).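 Also: curves fitted for both rise and fall of signal versus DMSO baseline.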 Particulars: primary human foreskin fibroblasts. In a few lines:
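Total protein read at 560 nm after 0.1% SRB staining of TCA-fixed human skin fibroblasts, […]. Activity is fitted in both directions relative to DMSO as baseline.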

Read-out in assay [10]: Macrophage colony-stimulating factor (MCSF), CSF1 (gene 1435)
Description: BSK_hDFCGF_MCSF: BioMAP Diversity Plus: hDFCGF Assay for Macrophage colony-stimulating factor (MCSF) Biomarker Activity (AID 2283060). Particulars: primary human foreskin fibroblasts; actives raise or lower the signal. In a few lines:
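Human foreskin fibroblast primary cultures; M-CSF measured by ELISA 24 hours after chemical dosing. Bidirectional fitting relative to DMSO, with overt cytotoxicity tracked by parallel SRB total-protein staining (0.1% SRB, 10% TCA fixation, 560 nm).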

Assay [11] is described as follows: BSK_hDFCGF_SRB: Viability Assessment in the BioMAP Diversity Plus: hDFCGF Assay (AID 2283061).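 Also: cells exposed to compound for 24 h before the read.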 The settings on record: primary human foreskin fibroblasts. In a few lines: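 Human foreskin fibroblasts in 96-well plates were treated 24 h. Total protein was measured by 0.1% SRB staining after 10% TCA fixation, read at 560 nm. Data were fitted bidirectionally against DMSO.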

Read-out in assay [12]: TIMP metallopeptidase inhibitor 1 (TIMP1), TIMP1 (gene 7076)
The assay can be described thus: BSK_hDFCGF_TIMP1: BioMAP Diversity Plus: hDFCGF Assay for TIMP metallopeptidase inhibitor 1 (TIMP1) Biomarker Activity (AID 2283062). The settings on record: primary human foreskin fibroblasts; actives raise or lower the signal. In a few lines: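 Human foreskin fibroblast primary cultures dosed for 24 h; secreted/surface TIMP-1 quantified by ELISA. Bidirectional curve fitting against DMSO baseline; cytotoxicity tracked in parallel cultures by SRB total-protein staining.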

Read-out in assay [13]: Matrix Metallopeptidase 1 (MMP1), MMP1 (gene 4312)
Description: BSK_hDFCGF_MMP1: BioMAP Diversity Plus: hDFCGF Assay for Matrix Metallopeptidase 1 (MMP1) Biomarker Activity (AID 2283064). The settings on record: primary human foreskin fibroblasts; actives raise or lower the signal. The essentials:
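Primary human foreskin fibroblasts exposed to chemicals for 24 h; MMP1 measured by ELISA. Cytotoxicity tracked by SRB staining in parallel cultures; bidirectional fit relative to DMSO.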

Read-out in assay [14]: Vascular cell adhesion molecule 1 (VCAM1), VCAM1 (gene 7412)
Description: BSK_hDFCGF_VCAM1: BioMAP Diversity Plus: hDFCGF Assay for Vascular cell adhesion molecule 1 (VCAM1) Biomarker Activity (AID 2283065).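 Also: VCAM-1 protein level quantified by ELISA after 24 h chemical exposure.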 The settings on record: primary human foreskin fibroblasts; actives raise or lower the signal. In a few lines: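 Human foreskin fibroblast primary cells dosed with chemical, VCAM-1 measured by ELISA at 24 h. Bidirectional curve fitting relative to DMSO as negative control/baseline.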

Read-out in assay [15]: Intercellular Adhesion Molecule 1 (ICAM1), ICAM1 (gene 3383)
Description: BSK_KF3CT_ICAM1: BioMAP Diversity Plus: KF3CT Assay for Intercellular Adhesion Molecule 1 (ICAM1) Biomarker Activity (AID 2283067). Particulars: primary human keratinocytes with fibroblasts; actives raise or lower the signal. In a few lines: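 Human keratinocyte–foreskin fibroblast co-culture was treated for 24 h. Cell-surface ICAM-1 was quantified by ELISA, fitted bidirectionally relative to DMSO. Cytotoxicity was checked in parallel cultures by SRB total-protein staining.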

Read-out in assay [16]: Interferon-gamma inducible Protein 10 (IP10), CXCL10 (gene 3627)
Description: BSK_KF3CT_IP10: BioMAP Diversity Plus: KF3CT Assay for Interferon-gamma inducible Protein 10 (IP10) Biomarker Activity (AID 2283068). The settings on record: primary human keratinocytes with fibroblasts; actives raise or lower the signal. The essentials:
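Human keratinocyte plus foreskin fibroblast primary co-culture exposed to test chemical for 24 h; IP-10 measured by ELISA. Concentration-response fitted bidirectionally against DMSO control as baseline.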

Read-out in assay [17]: Interleukin-1 alpha (IL1a), IL1A (gene 3552)
Description: BSK_KF3CT_IL1a: BioMAP Diversity Plus: KF3CT Assay for Interleukin-1 alpha (IL1a) Biomarker Activity (AID 2283070). Particulars: primary human keratinocytes with fibroblasts; actives raise or lower the signal. In a few lines:
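Primary human keratinocyte plus foreskin fibroblast co-culture, dosed and measured at 24 h in 96-well plates. IL-1a level quantified by ELISA; bidirectional fit relative to DMSO.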

Read-out in assay [18]: TIMP metallopeptidase inhibitor 2 (TIMP2), TIMP2 (gene 7077)
Description: BSK_KF3CT_TIMP2: BioMAP Diversity Plus: KF3CT Assay for TIMP metallopeptidase inhibitor 2 (TIMP2) Biomarker Activity (AID 2283071). Particulars: primary human keratinocytes with fibroblasts; actives raise or lower the signal. In a few lines: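 Keratinocyte–fibroblast co-culture, 24 h exposure; TIMP-2 ELISA, DMSO-normalised bidirectional fit. Parallel SRB (0.1%, TCA-fixed, 560 nm) total-protein staining gauges cytotoxicity.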

Read-out in assay [19]: Matrix Metallopeptidase 9 (MMP9), MMP9 (gene 4318)
Description: BSK_KF3CT_MMP9: BioMAP Diversity Plus: KF3CT Assay for Matrix Metallopeptidase 9 (MMP9) Biomarker Activity (AID 2283074).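 Also: MMP9 protein level quantified by ELISA in the co-culture.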 The settings on record: primary human keratinocytes with fibroblasts; actives raise or lower the signal. The essentials:
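Human keratinocyte and foreskin fibroblast co-culture exposed to chemicals for 24 h; MMP9 biomarker measured by ELISA, bidirectional fitting relative to DMSO; cytotoxicity tracked by SRB total protein staining in parallel cultures.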

Read-out in assay [20]: urokinase plasminogen activator (uPA), PLAU (gene 5328)
Description: BSK_KF3CT_uPA: BioMAP Diversity Plus: KF3CT Assay for urokinase plasminogen activator (uPA) Biomarker Activity (AID 2283075). The settings on record: primary human keratinocytes with fibroblasts; actives raise or lower the signal. In a few lines:
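Primary human keratinocyte/foreskin fibroblast co-culture exposed to chemical; uPA measured by ELISA at 24 h. Bidirectional fit versus DMSO, with parallel SRB total-protein staining for cytotoxicity.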

Read-out in the next assay: CD40, CD40 (gene 958)
The assay can be described thus: BSK_LPS_CD40: BioMAP Diversity Plus: LPS Assay for CD40 Biomarker Activity (AID 2283076). The settings on record: primary human HUVEC with PBMC; actives raise or lower the signal. The essentials:
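HUVEC plus PBMC co-culture stimulated with LPS; CD40 quantified by ELISA 24 h after compound dosing. Fitting was bidirectional relative to DMSO. SRB staining of parallel cultures flagged overt cytotoxicity.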

Values joined by “and” are separate entries in the source; they are usually repeats but may differ in a detail not shown here. Equal values may be shown once. A structure can be active in one record and inactive in another. Active and inactive are the calls of the source. The calls were made as follows: active = hit-call score of the fitted dose curve at least 0.9, where 1 is the maximum; inactive = score below 0.9.

As usually defined, the AC50 is the concentration giving half of the maximal activity seen.

As to `[Cd+2].[Cl-].[Cl-]`, the outcome in assay [1], in [7] and in assay [11] was inactive. Also, the AC50 was 5.81 µM (active) and 8.45 µM (active) in [2]; 15.9 µM (active) and 13.5 µM (active) in assay [3]; 9.94 µM (active) and 6.24 µM (active) in assay [4]; 4.05 µM (active) and 3.51 µM (active) in assay [5]; 3.57 µM (active) and 4.55 µM (active) in assay [6]; 0.156 µM (active) in [7]. Also, the AC50 is 24.2 µM (active) and 23 µM (active) in [8]; 919 nM (active) and 655 nM (active) in [9]; 939 nM (active) and 1.2 µM (active) in assay [10]; 1.12 µM (active) and 1.63 µM (active) in [12]; 3.97 µM (active) and 4.18 µM (active) in assay [13]; 1.9 µM (active) and 2.23 µM (active) in assay [14]. Moreover, the AC50 was 29.2 µM (active) and 27.5 µM (active) in [15]; 35.2 µM (active) and 33.4 µM (active) in assay [16]; 33.8 µM (active) and 30.1 µM (active) in assay [17]; 28.2 µM (active) and 20 µM (active) in [18]; 16.2 µM (active) and 20.5 µM (active) in assay [19]; 32.6 µM (active) and 35.8 µM (active) in [20]. For the same compound, in the assay with CD40, CD40 (gene 958), the AC50 was 13.1 µM (active).
